According to PubChem BioAssay:
Calls of active or inactive are those of the source. Cut-off read from the data, not from the text of the source, unless noted: active = inhibition above about 80%; inactive = the rest.

Experiments:
[1] = LFS_MB_P medulloblastoma growth inhibition, cell-based, chromothripsis tumors, cisplatin or BGB combos (AID 1671449); settings: LFS_MB_P medulloblastoma cells;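 note: cells exposed for 96 hours; 0% = vehicle DMSO and 100% = killing by high DMSO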
[2] = HDN33 neuroblastoma growth inhibition, cell-based, chromothripsis tumors, cisplatin or BGB combos (AID 1671450); settings: HDN33 neuroblastoma cells, stronger effect = higher value;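 note: cells exposed to compound for four days; 0% = vehicle DMSO and 100% = cell killing by high DMSO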
[3] = ICB984 medulloblastoma cell growth inhibition, synergistic combos for chromothripsis tumors, cisplatin or BGB combos (AID 1671451; call rule not given here;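 note: cells exposed for 96 hours before readout; 0% = vehicle DMSO and 100% = killing by high DMSO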); settings: ICB984 medulloblastoma cells, drug combinations, stronger effect = higher value
[4] = LFS_MB_1R medulloblastoma cell growth inhibition, synergistic combos for chromothripsis tumors, cisplatin or BGB combos (AID 1671452); settings: LFS_MB_1R medulloblastoma cells, stronger effect = higher value;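 note: cells exposed for 96 hours before readout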
[5] = HTB85 osteosarcoma cell growth inhibition, synergistic combos for chromothripsis tumors, BGB or cisplatin IC20 combos (AID 1671453); settings: HTB85 osteosarcoma cells, drug combinations, stronger effect = higher value;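 note: cells exposed for 96 hours before readout; 0% = vehicle DMSO and 100% = high DMSO killing control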
[6] = CRL2098 osteosarcoma cell growth inhibition, synergistic combos for chromothripsis tumors, BGB or cisplatin IC20 combos (AID 1671454); settings: CRL2098 osteosarcoma cells, drug combinations, stronger effect = higher value;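 note: cells exposed for 96 h before readout; 0% = vehicle DMSO and 100% = killing by high DMSO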
[7] = HD-MB03 medulloblastoma cell growth inhibition, synergistic combos for chromothripsis tumors, BGB or cisplatin IC20 combos (AID 1671455; in the data active = inhibition above about 83%;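 note: 0% = vehicle DMSO and 100% = high DMSO as cytotoxic control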); settings: HD-MB03 medulloblastoma cells, stronger effect = higher value
[8] = UWB1.289 ovarian carcinoma cell growth inhibition, synergistic combos for chromothripsis tumors, BGB or cisplatin combos (AID 1671456); settings: UWB1.289 ovarian carcinoma cells, stronger effect = higher value;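 note: cells exposed to compound for four days; 0% = vehicle DMSO and 100% = killing by high DMSO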
[9] = LFS_MB_2R medulloblastoma cell growth inhibition, synergistic combos for chromothripsis tumors, cisplatin combos (AID 1671457); settings: LFS_MB_2R medulloblastoma cells, stronger effect = higher value;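 note: cells exposed to compound for four days before readout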
[10] = MDA-MB-436 breast carcinoma cell growth inhibition, synergistic combos for chromothripsis tumors, BGB or cisplatin combos (AID 1671458; call rule not given here;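 note: cells exposed for 96 hours; 0% = vehicle DMSO and 100% = killing by high DMSO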); settings: MDA-MB-436 breast carcinoma growth inhibition, drug combinations, stronger effect = higher value
[11] = UWB1.289_BRCA1 ovarian cancer growth, cell-based, BGB or cisplatin combinations (AID 1671459); settings: UWB1.289 BRCA1 ovarian carcinoma, drug combinations, stronger effect = higher value
[12] = human astrocyte viability loss, single and combined drugs, cytotoxicity control for chromothriptic childhood tumor combination screen, cell-based, BGB or cisplatin IC20 combos (AID 1671460); settings: Human astrocytes, drug combinations, stronger effect = higher value;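 note: cells exposed to compounds for 96 hours before viability readout; 0% = vehicle and 100% = killing control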
[13] = growth inhibition of BT084 medulloblastoma cells, cell-based, ICGC_MB145, cisplatin and BGB IC40 combos (AID 1671461); settings: drug combinations, stronger effect = higher value;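 note: cells exposed to drugs for 96 hours; 0% = vehicle DMSO and 100% = high DMSO full killing control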
[14] = growth inhibition of RCMB18 medulloblastoma cells, cell-based, cisplatin and BGB IC40 combos (AID 1671462); settings: stronger effect = higher value;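 note: cells exposed to compound for four days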
[15] = growth inhibition of CRL1545 osteosarcoma cells, cell-based, cisplatin and BGB IC20 combos (AID 1671464); settings: stronger effect = higher value;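 note: cells exposed to compound for 96 hours before readout; 0% = vehicle DMSO and 100% = high DMSO killing control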
[16] = at 0.5 µM, stronger effect = higher value
[17] = measured here: combination with BGB IC20, at 0.005 µM
[18] = measured here: combination with BGB IC40, at 0.005 µM
[19] = measured here: combination with BGB IC40, at 0.05 µM
[20] = measured here: combination with cisplatin, at 0.5 µM, stronger effect = higher value
[21] = measured here: combination with cisplatin, at 5 µM, stronger effect = higher value
[22] = measured here: with BGB IC20 combination, at 0.5 µM
[23] = measured here: with cisplatin IC20 combination, at 0.5 µM
[24] = measured here: 5 uM single agent, at 5 µM
[25] = measured here: combination with cisplatin, at 0.5 µM
[26] = measured here: combination with cisplatin, at 5 µM
[27] = measured here: with BGB IC20, at 0.5 µM
[28] = measured here: with BGB IC20, at 5 µM
[29] = measured here: with cisplatin IC20, at 0.5 µM
[30] = measured here: with cisplatin IC20, at 5 µM
[31] = measured here: combination with BGB at IC20, at 0.5 µM
[32] = measured here: combination with cisplatin at IC20, at 0.5 µM
[33] = measured here: combo with BGB at IC20, at 0.5 µM
[34] = measured here: combo with cisplatin at IC20, at 0.5 µM
[35] = measured here: inhibition with BGB combination, at 0.05 µM
[36] = measured here: inhibition with cisplatin combination, at 0.05 µM
[37] = measured here: BGB combination, at 0.5 µM
[38] = measured here: BGB combination, at 5 µM
[39] = measured here: cisplatin combination, at 0.5 µM
[40] = measured here: cisplatin combination, at 5 µM
[41] = BGB combination, concentration series, at 5 µM
[42] = cisplatin combination, concentration series, at 5 µM
[43] = measured here: combo with BGB IC20, at 0.5 µM
[44] = measured here: combo with cisplatin IC20, at 0.5 µM
[45] = cisplatin combination, at 0.5 µM
[46] = measured here: BGB IC40 combination 0.05 uM, at 0.05 µM
[47] = measured here: BGB IC40 combination, at 0.05 µM

For `COc1cccc2c1C(=O)c1c(O)c3c(c(O)c1C2=O)CC(O)(C(C)=O)CC3OC1CC(N)C(O)C(C)O1` (stereo unspecified), the inhibition [1, 16] was -31.5% (inactive), the inhibition [1, 17] was 15.7% and the inhibition [1, 18] was -20.1%. For the same molecule, the inhibition [1, 19] was 0.2%, the inhibition [1, 20] was -39.6% and the inhibition [1, 21] was 121%. For the same molecule, the inhibition ([2]; BGB combo, at 5 µM) was 99.8%, the inhibition ([2]; at 0.5 µM) was 99.4% (active) and the inhibition ([2]; cisplatin combo, at 5 µM) was 99.9%. The inhibition [2, 22] was 98.9%, the inhibition [2, 23] was 99.7% and the inhibition ([2]; single agent, at 5 µM) was 99.9%. For the same molecule, the inhibition ([3]; BGB IC20 combo, at 0.005 µM) was 97.7%, the inhibition ([3]; BGB IC40 combo, at 0.005 µM) was 98% and the inhibition ([3]; BGB IC40 combo, at 0.05 µM) was 102%. For the same molecule, the inhibition ([3]; at 0.5 µM) was -13% (inactive), the inhibition ([3]; cisplatin combo, at 0.05 µM) was 102% and the inhibition ([3]; cisplatin combo, at 0.5 µM) was -18.7%. For the same molecule, the inhibition ([3]; cisplatin combo, at 5 µM) was 7.68%, the inhibition [3, 24] was 8.05% and the inhibition ([4]; at 0.5 µM) was 101% (active). It also gave an inhibition [4, 19] of 85%, an inhibition [4, 25] of 101% and an inhibition [4, 26] of 104%. The inhibition ([5]; at 0.5 µM) was 99.2% (active), the inhibition [5, 27] was 98.8% and the inhibition [5, 28] was 99.9%. It also gave an inhibition [5, 29] of 99.3%, an inhibition [5, 30] of 100% and an inhibition ([5]; single agent, at 5 µM) of 99.9%. For the same molecule, the inhibition ([6]; at 0.5 µM) was 99.4% (active), the inhibition [6, 31] was 98.9% and the inhibition [6, 32] was 99.6%. The inhibition ([7]; at 0.5 µM) was 97.2% (active), the inhibition [7, 33] was 95.8% and the inhibition [7, 34] was 97.5%. The inhibition ([8]; at 0.5 µM) was 72.4% (inactive), the inhibition [8, 35] was 38.4% and the inhibition [8, 36] was 35.7%. The inhibition ([9]; at 0.5 µM) was 86.9% (active), the inhibition [9, 25] was 95.6% and the inhibition [9, 26] was 112%. For the same molecule, the inhibition ([10]; at 0.5 µM) was 87.4% (active), the inhibition [10, 37] was 85.1% and the inhibition [10, 38] was 89.2%. It also gave an inhibition [10, 39] of 91.5%, an inhibition [10, 40] of 95.1% and an inhibition [11, 41] of 104%. The inhibition ([11]; at 0.5 µM) was 80.6% (active), the inhibition [11, 42] was 98.3% and the inhibition ([12]; at 0.5 µM) was 93.3% (active). For the same molecule, the inhibition [12, 43] was 88.3%, the inhibition [12, 44] was 93.9% and the inhibition ([13]; at 0.5 µM) was 40.4% (inactive). For the same molecule, the inhibition [13, 45] was 18.1%, the inhibition ([13]; cisplatin combination, at 5 µM) was 88% and the inhibition [13, 46] was -6.7%. For the same molecule, the inhibition ([13]; single agent, at 5 µM) was 88.2%, the inhibition ([14]; at 0.5 µM) was 79% (inactive) and the inhibition ([14]; cisplatin combo, at 5 µM) was 90.7%. The inhibition [14, 47] was 13.9%, the inhibition [14, 25] was 77.7% and the inhibition ([14]; single agent, at 5 µM) was 94.7%. For the same molecule, the inhibition ([15]; at 0.5 µM) was 99.5% (active), the inhibition [15, 22] was 99.1% and the inhibition [15, 23] was 99.7%. For the same molecule, the inhibition ([15]; single agent, at 0.05 µM) was 98.4% and the inhibition ([15]; single agent, at 5 µM) was 100%.
For `CC(C)c1ccc(-c2cc(=O)c3ccccc3o2)cc1`, the inhibition [1, 16] was -1.02% (inactive), the inhibition [1, 17] was -13.4% and the inhibition [1, 18] was -27.4%. The inhibition [1, 19] was 8.34%, the inhibition [1, 20] was 64.5% and the inhibition [1, 21] was 60.2%. The inhibition ([2]; BGB combo, at 5 µM) was 30.8%, the inhibition ([2]; at 0.5 µM) was -12.3% (inactive) and the inhibition ([2]; cisplatin combo, at 5 µM) was 30.4%. It also gave an inhibition [2, 22] of -6.46%, an inhibition [2, 23] of -22.2% and an inhibition ([2]; single agent, at 5 µM) of 42.1%. The inhibition ([3]; BGB IC20 combo, at 0.005 µM) was 5.4%, the inhibition ([3]; BGB IC40 combo, at 0.005 µM) was -31.5% and the inhibition ([3]; BGB IC40 combo, at 0.05 µM) was 14.8%. The inhibition ([3]; at 0.5 µM) was -18.8% (inactive), the inhibition ([3]; cisplatin combo, at 0.05 µM) was 11.4% and the inhibition ([3]; cisplatin combo, at 0.5 µM) was -24.5%. The inhibition ([3]; cisplatin combo, at 5 µM) was -45%, the inhibition [3, 24] was -10.3% and the inhibition ([4]; at 0.5 µM) was -36.4% (inactive). For the same molecule, the inhibition [4, 19] was -28.3%, the inhibition [4, 25] was -81.6% and the inhibition [4, 26] was 18.3%. For the same molecule, the inhibition ([5]; at 0.5 µM) was -40.2% (inactive), the inhibition [5, 27] was -39.8% and the inhibition [5, 28] was 1.8%. The inhibition [5, 29] was -59.9%, the inhibition [5, 30] was 17.5% and the inhibition ([5]; single agent, at 5 µM) was 16.9%. For the same molecule, the inhibition ([6]; at 0.5 µM) was -58.5% (inactive), the inhibition [6, 31] was -35.3% and the inhibition [6, 32] was -37.3%. The inhibition ([7]; at 0.5 µM) was -10% (inactive), the inhibition [7, 33] was -14% and the inhibition [7, 34] was -4.48%. For the same molecule, the inhibition ([8]; at 0.5 µM) was -15.3% (inactive), the inhibition [8, 35] was -31.9% and the inhibition [8, 36] was -16.9%. The inhibition ([9]; at 0.5 µM) was -14.3% (inactive), the inhibition [9, 25] was -16.1% and the inhibition [9, 26] was 41.6%. For the same molecule, the inhibition ([10]; at 0.5 µM) was -11.1% (inactive), the inhibition [10, 37] was -14.1% and the inhibition [10, 38] was 27.2%. It also gave an inhibition [10, 39] of -11.6%, an inhibition [10, 40] of 22.8% and an inhibition [11, 41] of 43.9%. The inhibition ([11]; at 0.5 µM) was -16.7% (inactive), the inhibition [11, 42] was 32.9% and the inhibition ([12]; at 0.5 µM) was -3.03% (inactive). For the same molecule, the inhibition [12, 43] was 2.13%, the inhibition [12, 44] was -6.48% and the inhibition ([13]; at 0.5 µM) was -10.1% (inactive). For the same molecule, the inhibition [13, 45] was -5.92%, the inhibition ([13]; cisplatin combination, at 5 µM) was 41.9% and the inhibition [13, 46] was -23.7%. For the same molecule, the inhibition ([13]; single agent, at 5 µM) was 42.7%, the inhibition ([14]; at 0.5 µM) was -14% (inactive) and the inhibition ([14]; cisplatin combo, at 5 µM) was 35.3%. For the same molecule, the inhibition [14, 47] was -32.1%, the inhibition [14, 25] was -17.3% and the inhibition ([14]; single agent, at 5 µM) was 35%. The inhibition ([15]; at 0.5 µM) was -29.6% (inactive), the inhibition [15, 22] was -34% and the inhibition [15, 23] was -27.5%. The inhibition ([15]; single agent, at 0.05 µM) was -43.4% and the inhibition ([15]; single agent, at 5 µM) was 26.5%.
